Experiment [1] is described as follows: qHTS assay for small molecule agonists of the p53 signaling pathway (AID 651631; calls by dose curve; note: nearly all actives have a fitted effect of over 15% in size; note: potency is the fitted concentration of half-maximal effect). In short, it runs like this:
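Fluorescence intensity from cleaved LiveBLAzer B/G substrate (2 h, room temperature) served as the signal. Beforehand, HCT-116 reporter cells bearing p53 response elements were treated 16 h at 37 °C with DMSO-dissolved compounds.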
(In general: qHTS replaces the single test concentration by a dilution series.)

Experiment [2] is described as follows: qHTS assay for small molecules that induce genotoxicity in human embryonic kidney cells expressing luciferase-tagged ATAD5 (AID 651632). Note: nearly all actives have a fitted effect of over 15% in size. In short, it runs like this:
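Test compounds were delivered by pin tool onto HEK293T reporter cells (2,000/well) expressing ATAD5 fused to luciferase. After 16 hr at 37C, 5% CO2, Amplite was added for 30 min at room temperature and luminescence was measured.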

A short description of experiment [3]: qHTS assay for small molecule agonists of the p53 signaling pathway - cell viability (AID 651633; calls by dose curve; note: nearly all actives have a fitted effect of over 30% in size; note: potency is the fitted concentration of half-maximal effect). In short, it runs like this:
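p53RE-bla cells were treated with compound for 16 hours at 37 C. Cytotoxicity was then measured as CellTiter-Glo luminescence after 30 min at room temperature.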

The nature of experiment [4]: qHTS assay for small molecules that induce genotoxicity in human embryonic kidney cells expressing luciferase-tagged ATAD5 - cell viability (AID 651634; calls by dose curve; note: nearly all actives have a fitted effect of over 25% in size; note: potency is the fitted concentration of half-maximal effect). In short, it runs like this:
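Quantitative high-throughput format. HEK293T cells expressing ATAD5 fused to luciferase were plated at 2,000 cells/well and treated 15.5 hr with compound versus DMSO. Viability was determined by fluorescent live-cell protease substrate, 30 min at 37C.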

A short description of experiment [5]: qHTS assay for small molecule disruptors of the mitochondrial membrane potential - cell viability (AID 720634; calls by dose curve; note: nearly all actives have a fitted effect of over 20% in size; note: potency is the fitted concentration of half-maximal effect). In short, it runs like this: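 Same-well counter-screen: following the MMP dye addition, CellTiter-Glo was added to 1 hr compound-treated HepG2 cells and luminescence read after 30 min at room temperature.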
Experiment [6] is described as follows: qHTS assay for small molecule disruptors of the mitochondrial membrane potential (AID 720635). Note: potency is the fitted concentration of half-maximal effect. In short, it runs like this:
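HepG2 cells exposed to compound 1 hr at 37C, then Mito-MPS dye 30 min. Ratio read of aggregate (540/590 nm) versus monomer (490/535 nm) fluorescence.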

A short description of experiment [7]: qHTS assay to test for compound auto fluorescence at 590 nm (red) in HepG2 cells (AID 720674). In short, it runs like this:
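Fluorescence at 590 nm emission following 540 nm excitation was recorded from HepG2 wells one hour after compound transfer, with DMSO-only wells as vehicle and Rose Bengal sodium equivalency as the scale.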

Experiment [8] in a line: qHTS assay to test for compound auto fluorescence at 535 nm (green) in HepG2 cells (AID 720675).
Experiment [9] can be described thus: qHTS assay to test for compound auto fluorescence at 460 nm (blue) in HEK293 cells (AID 720678). In short, it runs like this: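 Triamterene serves as the blue fluorophore standard. Compound signal at 405/460 nm is read in HEK293 wells (2,000 cells, 10% dialyzed FBS) after overnight treatment at 37C.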
Experiment [10] in a line: qHTS assay to test for compound auto fluorescence at 590 nm (red) in HEK293 cells (AID 720679). In short, it runs like this:
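We plated HEK293 cells in 10% dialyzed FBS medium, let them adhere for 4-5 hr, then added 23 nL compound. Overnight at 37C and 5% CO2 preceded fluorescence measurement at 540/590nm.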

22 molecules from PubChem BioAssay (Tox21) can be followed below.

Several values for one entry are separate records, joined by “and”; a condition that tells them apart may be missing. Equal values may be shown once. Inconclusive results are not listed. The source holds several records for some structures; these can differ, active in one and inactive in another. Activity calls are given as the source filed them. Unless noted, calls come from the whole dose curve; as a rule, active = well fitted curve in the direction sought with a large enough effect in the repeat runs; inconclusive = weak or mixed curves; inactive = no such curve, though single readings can be large; an effect the other way counts as inactive or inconclusive.

Take `CCOc1cc(C=O)ccc1O`: the Potency entry in experiment [1], in experiment [2], in [3], in experiment [4], in experiment [5] and in experiment [6] was “inactive” each time. Also, the result in experiment [7], in [8], in experiment [9] and in experiment [10] was inactive.

Turning to `CN(C)C(=O)Nc1ccc(Cl)cc1`, the Potency result in experiment [1], in experiment [2], in experiment [3], in experiment [4], in experiment [5] and in [6] was “inactive” in each case. Further, the call in experiment [7], in experiment [8], in experiment [9] and in experiment [10] was inactive.

Regarding `CCCCOCCOP(=O)(OCCOCCCC)OCCOCCCC`, the Potency result in experiment [1], in experiment [2] and in experiment [4] was “inactive” in each case. Also, the Potency was 54.5 µM (active) and inactive in experiment [3]; 54.5 µM (active) and inactive in [5]; 27.3 µM (active) and inactive in experiment [6]. The molecule was called inactive in experiment [7], in experiment [8], in experiment [9] and in experiment [10].

Consider `CCCCN(CCCC)N=O`, for which the Potency entry in [1], in experiment [2], in experiment [3], in experiment [4], in experiment [5] and in experiment [6] was “inactive” in each case. Also, the result in experiment [7], in [8], in [9] and in experiment [10] was inactive.

For the molecule `Nc1ccncc1`, the Potency entry in experiment [1], in experiment [2], in experiment [3], in experiment [4], in experiment [5] and in experiment [6] was “inactive” in each case. Moreover, the molecule was classed as inactive in experiment [7], in experiment [8], in [9] and in experiment [10].

`COP(=S)(OC)Oc1cc(Cl)c(Cl)cc1Cl`: the Potency result in experiment [1], in experiment [2], in experiment [3], in experiment [4] and in experiment [5] was “inactive” in each case. Further, the Potency in [6] was 11.9 µM (active) and 29.8 µM (active) and 7.64 µM (active). Moreover, the molecule was called inactive in experiment [7], in experiment [8], in experiment [9] and in experiment [10].

For the molecule `O=[N+]([O-])c1ccc(O)c([N+](=O)[O-])c1`, the Potency result in [1], in experiment [2] and in [3] was “inactive” throughout. The Potency in experiment [4] is 27.4 µM (active) and 27.3 µM (active); in experiment [5] it was 10.9 µM (active); in [6], 689 nM (active) and 545 nM (active). Also, the molecule was called inactive in [7], in experiment [8], in [9] and in experiment [10].

`NNC(=S)NN`: the Potency result in experiment [1], in experiment [2], in experiment [3], in experiment [4], in [5] and in experiment [6] was “inactive” in each case. Besides, the molecule was called inactive in experiment [7], in experiment [8], in experiment [9] and in [10].

Turning to `CNC(=O)Oc1cccc2c1OC(C)(C)O2`, the Potency entry in [1], in [2], in [3], in [4], in [5] and in experiment [6] was “inactive” each time. The result in [7], in [8], in experiment [9] and in experiment [10] was inactive.

Take `O=P(O)(O)CCCl`: the Potency entry in experiment [1], in experiment [2], in [3], in experiment [4], in [5] and in experiment [6] was “inactive” each time. The molecule was called inactive in experiment [7], in [8], in [9] and in experiment [10].

`c1ccc(N=Nc2ccccc2)cc1`: the Potency result in experiment [1], in [2], in experiment [3], in experiment [4], in experiment [5] and in experiment [6] was “inactive” in each case. For the same molecule, the molecule was called inactive in experiment [7], in experiment [8], in experiment [9] and in experiment [10].

Take `O=c1oc2ccccc2c(O)c1C(CC(O)c1ccc(-c2ccc(Br)cc2)cc1)c1ccccc1` (stereo unspecified): the Potency was 21.1 µM (active) and 46 µM (active) in experiment [1]; 9.44 µM (active) and 51.6 µM (active) in experiment [3]; 6.68 µM (active) in experiment [5]; 6.68 µM (active) and 23 µM (active) in experiment [6]. The Potency entry in experiment [2] and in experiment [4] was “inactive” each time. Moreover, the molecule was called inactive in [7], in experiment [8], in experiment [9] and in [10].

Consider `O=P(Oc1ccccc1)(Oc1ccccc1)Oc1ccccc1`, for which the Potency result in experiment [1], in experiment [2], in [3] and in experiment [4] was “inactive” each time. The Potency was 13.6 µM (active) in [5]; 242 nM (active) and 1.22 µM (active) in [6]. In addition, the molecule was classed as inactive in experiment [7], in [8], in experiment [9] and in experiment [10].

For `NNC(N)=S`, the Potency entry in [1], in [2], in experiment [3], in experiment [4] and in experiment [5] was “inactive” throughout. Also, the Potency in experiment [6] is 63.5 µM (active) and inactive. Further, the call in [7], in experiment [8], in experiment [9] and in experiment [10] was inactive.

As to `COc1ccc(C(CN(C)C)C2(O)CCCCC2)cc1` (stereo unspecified), the Potency result in experiment [1], in experiment [2], in experiment [3], in [4], in [5] and in experiment [6] was “inactive” throughout. The molecule was called inactive in experiment [7], in experiment [8], in [9] and in experiment [10].

With `C[C@]12CCC(=O)C(O)=C1CC[C@@H]1[C@@H]2CC[C@]2(C)C(=O)CC[C@@H]12`, the Potency entry in experiment [1], in experiment [2], in experiment [3], in experiment [4], in experiment [5] and in [6] was “inactive” in each case. Further, the call in experiment [7], in [8], in [9] and in experiment [10] was inactive.

Turning to `O=C1C=CC(=O)C=C1`, the Potency entry in experiment [1], in experiment [2], in experiment [3], in experiment [4], in [5] and in experiment [6] was “inactive” throughout. Besides, the outcome in experiment [7], in experiment [8], in experiment [9] and in [10] was inactive.

With `NCc1cccnc1`, the Potency entry in experiment [1], in experiment [2], in experiment [3], in [4], in experiment [5] and in [6] was “inactive” in each case. Besides, the result in [7], in [8], in experiment [9] and in experiment [10] was inactive.

`CCC(C)(C)c1ccc(O)cc1`: the Potency result in [1], in experiment [2], in experiment [3] and in experiment [4] was “inactive” each time. Moreover, the Potency in [5] is 55 µM (active) and inactive; in [6] it was 26.6 µM (active) and 17.4 µM (active) and 15.4 µM (active). The result in [7], in experiment [8], in [9] and in experiment [10] was inactive.

For `COC(=O)c1sccc1S(=O)(=O)NC(=O)Nc1nc(C)nc(OC)n1`, the Potency entry in experiment [1], in experiment [2], in experiment [3], in [4], in [5] and in [6] was “inactive” each time. For the same molecule, the result in [7], in [8], in experiment [9] and in [10] was inactive.

Consider `Nc1cccnc1`, for which the Potency entry in experiment [1], in [2], in experiment [3], in experiment [4], in experiment [5] and in experiment [6] was “inactive” each time. Also, the call in experiment [7], in experiment [8], in experiment [9] and in [10] was inactive.

In the case of `OCC(O)CO`, the Potency result in [1], in experiment [2], in [3], in [4], in [5] and in [6] was “inactive” throughout.
